In the library only some 0.89% were active in any assay of this set; here they are far more common.
RPL19A-GFP yeast: RPL19A-GFP expression modulators in yeast, primary screen, cell-based, S. cerevisiae, multiplex flow cytometry, MLPCN; percent response vs DMSO, % at 10 µM; hit rate 0.3% among 330,000; S. cerevisiae RPL19A-GFP strain, 3 h; active compounds read low;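 active = percent response vs DMSO below 50%; inconclusive = fewer than 70 events counted for the yeast strain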;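 also: median channel GFP fluorescence of the barcoded RPL19A-GFP strain; ratio of sample median GFP to plate DMSO average so 100% = DMSO; lower means less RPL19A-GFP as with rapamycin TOR inhibition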
CIT2 TOR yeast: modulators of CIT2-GFP expression in yeast, primary screen, S. cerevisiae, GFP fusion, multiplex flow cytometry, MLPCN library. S. cerevisiae CIT2-GFP strain, 3 h; 100 means same as DMSO wells. hit rate 0.065% among 320,000. GFP response vs DMSO, % at 10 µM. AID 2029, 2009;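 active = GFP response relative to DMSO above a set limit, near the screen mean plus 3 SD, cut at about 150% in these data; inconclusive = Fewer than 70 cells measured for a yeast strain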;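 also: ratio of well median GFP fluorescence to mean of DMSO wells on the plate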
MEP2-GFP yeast: modulators of MEP2-GFP levels in yeast, primary screen, S. cerevisiae, multiplex flow cytometry, MLPCN library | hit rate 0.51% among 330,000 | AID 2016, 2009 | GFP response vs DMSO, % at 10 µM | S. cerevisiae MEP2-GFP strain, 3 h; 100% = DMSO control level;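 active = GFP response versus DMSO above a set limit, roughly screen mean plus 3 SD, cut at about 180% in these data; inconclusive = fewer than 70 cells counted for a yeast strain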;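 also: median GFP fluorescence of the barcode-gated MEP2-GFP cells per well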
LAP4-GFP MLPCN: modulators of LAP4-GFP expression in yeast, primary screen, S. cerevisiae, multiplex flow cytometry, MLPCN library; 3 h; median GFP as percent of DMSO wells; GFP response vs DMSO, % at 10 µM; hit rate 0.34% among 320,000;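 active = GFP response vs DMSO above a set limit, about the screen mean plus 3 SD, cut at about 150% in these data; inconclusive = under 70 cell events counted for the yeast strain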
AGP1 TOR yeast: modulators of AGP1-GFP expression in yeast TOR pathway, primary screen, cell-based, multiplex flow cytometry, S. cerevisiae, MLPCN library; 3 h; GFP as percent of DMSO wells; GFP response vs DMSO, % at 10 µM; hit rate 0.02% among 320,000; AID 2066, 2009;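 active = GFP response relative to DMSO above a set limit, near screen average plus 3 SD, cut at about 150% in these data; inconclusive = fewer than 70 cells counted for the yeast strain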;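 also: median GFP channel fluorescence of the gated AGP1 strain per well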
Numbers without * were called inactive; ? = inconclusive; . = no result given; [ ] = remark or other dose.

SMILES	RPL19A-GFP yeast	CIT2 TOR yeast	MEP2-GFP yeast	LAP4-GFP MLPCN	AGP1 TOR yeast
O=C(O)C1C2C=CC(C2)C1C(=O)NCc1ccco1 (stereo not given)	99	95	92	101	98
CC(=O)c1ccc(C(=O)N(CCN(C)C)c2nc3c(Cl)cccc3s2)cc1	47*[may fluoresce violet]	?	198*[may fluoresce violet]	68	?
COc1cccc(C2/C(=C(\O)c3ccc4c(c3)OCCO4)C(=O)C(=O)N2CC2CCCO2)c1 (stereo not given)	108	94	94	68	96
CCOC(=O)c1cc(S(=O)(=O)N2CCN(C(=O)OCC)CC2)cn1C	95	95	200*	86	27
CSc1nc(O)c(C2OC(=O)c3ccccc32)c(=O)[nH]1 (stereo not given)	93	93	91	89	94
CC1CCN(S(=O)(=O)c2cccc(-c3cn4cc(Cl)ccc4n3)c2)CC1	93	87	93	158*	98
CCCCN(C)C(=O)CC(NS(=O)(=O)c1ccc(NC(C)=O)cc1)C(C)C (stereo not given)	94	?	253*[may fluoresce violet]	78	25
O=C(COc1ccccc1)Nc1ccc(S(=O)(=O)N2CCCCCC2)cc1	61	?	226*[may fluoresce violet]	101	18
CN(Cc1ccccc1F)c1nc(-c2cccnc2)nc2ccccc12	92	83	88	68	79
Cc1cc(C(=O)Oc2ccccc2C(=O)O)c(C)o1	99	?	?	?	102
Cc1ccc2nc3nc(NCC4CCCO4)c(C(=O)NC4CCCC4)cc3c(=O)n2c1 (stereo not given)	22*[may fluoresce violet]	?	267*[may fluoresce violet]	85	?
CN(C)CCN(C(=O)c1ccc2c(c1)OCCO2)c1nc2c(Cl)cccc2s1	104	102	91	90	102
Cc1nnc(NC(=O)c2cc3n(n2)C(C(F)(F)F)CC(C2CC2)N3)s1 (stereo not given)	98	96	100	95	92
Cc1c(CC(C)C)nc(N)c(C#N)c1-c1ccccc1	67	123	350*	102	29
N=c1c(C(=O)NCc2ccco2)cc2c(=O)n3ccccc3nc2n1C1CCCC1	59	?	269*[may fluoresce violet]	89	81
N=c1sccn1CC(=O)Nc1cccc2ccccc12	92	96	92	91	89
COc1ccc(C(=O)Nc2c(N)nc[nH]c2=O)cc1	65	.	181*	.	.
CCOC(=O)CN(C(=O)COC(=O)C1(c2ccccc2)CC1)c1ccc(F)cc1	98	104	98	96	102
Cc1[nH][nH]c(=O)c1C(c1ccc(N(C)C)c(Br)c1)c1c(C)[nH][nH]c1=O	92	73	99	172*	94
CC(=O)N=c1c(C#N)cc2c(=O)n3cccc(C)c3nc2n1Cc1ccco1	55	?	198*[may fluoresce violet]	97	15
C=CCN1C(=O)C2C(C(=O)NC)C3(C)C=CC2(O3)C1C(=O)NCc1ccc(OC)cc1 (stereo not given)	56	?	519*[may fluoresce violet]	101	?
CCCSc1ccc(-c2nn(-c3ccccc3)cc2/C=C(/C#N)C(=O)NCCCOC)cc1	103	110	108	102	100
CCOC(=O)C(=Cc1ccc(F)cc1)C(=O)OCC	65	107	188*	122	25
O=C(CN1CCN(S(=O)(=O)c2ccc3ccccc3c2)CC1)Nc1ccc2c(c1)CCC2	30*[may fluoresce violet]	?	250*[may fluoresce violet]	89	?
O=C(c1ccc(N2CCCC2)c([N+](=O)[O-])c1)N1CCN(CCO)CC1	48*[may fluoresce violet]	?	189*[may fluoresce violet]	70	?
SMILES	RPL19A-GFP yeast	CIT2 TOR yeast	MEP2-GFP yeast	LAP4-GFP MLPCN	AGP1 TOR yeast
CCOC(=O)c1c(NC(=O)CCS(=O)(=O)c2ccccc2)sc2c1CCN(C)C2	103	103	112	111	102
CCN1C(=O)/C(=C\N2CCN(C)CC2)SC1=S	42*[may fluoresce violet]	?	332*[may fluoresce violet]	87	?
C/C(=N/NC(=O)CNC(=O)c1cccnc1)c1ccc([N+](=O)[O-])cc1	97	91	105	100	97
O=C(CSc1cccc[n+]1[O-])c1cc2ccccc2o1	91	83	96	155*	90
COc1ccc(C(=O)C2CCCN(C(=O)c3cccs3)C2)cc1F (stereo not given)	87	72	86	167*	81
CC(C)(C)c1ccc2c(c1)C(=O)c1ccccc1C2=O	107	94	103	97	95
COc1ccc(CN2CCNC(=O)C2CC(=O)N(C)Cc2cc(C)no2)cc1OC (stereo not given)	?	107	92	64	?
COc1ccc2cc(-c3cc(C(=O)O)c4ccccc4n3)ccc2c1	94	.	308*	135	105
Cc1cccn2c(=O)c3cc(C(=O)NCC4CCCO4)c(=N)n(CC4CCCO4)c3nc12 (stereo not given)	24*[may fluoresce violet]	?	412*[may fluoresce violet]	72	?
COC(=O)C(Cc1ccc(O)cc1)NC(=O)CCc1ccco1 (stereo not given)	18*[may fluoresce violet]	?	?	?	?
O=C(CSc1nnc(Cc2cc(=O)[nH]c(=O)[nH]2)n1-c1ccccc1)N1CCCCC1	95	96	97	99	98
Cc1ccc(NCCC#N)cc1C	97	99	100	95	96
COc1ccc(-c2cc(C(F)(F)F)nc(N3CCOCC3)n2)cc1OC	81	99	213*	186*	99
CC(=O)NC(CC(=O)Nc1ccc2c(c1)OCCO2)c1ccccc1 (stereo not given)	97	103	99	94	95
CC(C)(C)Nc1nc(Cl)nc(NC2CCCCC2)n1	42*[may fluoresce violet]	?	171	74	?
Cc1ccc(CN(C#N)c2nc(C)cc(C)n2)cc1	94	90	100	99	93
CCOC(=O)Cn1nc(-c2ccc(Cl)cc2)ccc1=O	96	94	99	98	.
